PostGolgi yeast: growth inhibition of a yeast mutant, post-Golgi transport screen. actives 0.9% (n = 98,000). inhibition, % at 10 µM. post-Golgi transport phenotypic cell assay. AID 739;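 further: yeast cells grown in 1536-well plates; yeast grown about 18 h at 30C before absorbance read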
CYP2C9 act: activators of human CYP2C9 | recombinant CYP2C9, luciferin-H conversion, luminescence; stronger effect = higher value; factor 1 = untreated enzyme, 0 = blocked | actives 1.4% (n = 96,000) | P11712 | activation factor at 5 µM;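 active means activation factor of 2 or more for CYP2C9 at a 5 µM dose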;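 further: 0 = sulfaphenazole-blocked wells and 1 = vehicle-only wells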
CYP2C19 inh: inhibitors of human CYP2C19. CYP2C19 Supersomes, luciferin-H EGE luminescence, 30 min. inhibition, % at 5 µM. actives 21% (n = 96,000). AID 778;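 active means CYP2C19 inhibition above a set limit at 5 µM in the primary screen, cut at about 50% in these data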;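 further: plate controls were negative control wells for no effect and 2.5 mM tranylcypromine positive control for full effect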
Target sequence (P33261 whole entry, looked up): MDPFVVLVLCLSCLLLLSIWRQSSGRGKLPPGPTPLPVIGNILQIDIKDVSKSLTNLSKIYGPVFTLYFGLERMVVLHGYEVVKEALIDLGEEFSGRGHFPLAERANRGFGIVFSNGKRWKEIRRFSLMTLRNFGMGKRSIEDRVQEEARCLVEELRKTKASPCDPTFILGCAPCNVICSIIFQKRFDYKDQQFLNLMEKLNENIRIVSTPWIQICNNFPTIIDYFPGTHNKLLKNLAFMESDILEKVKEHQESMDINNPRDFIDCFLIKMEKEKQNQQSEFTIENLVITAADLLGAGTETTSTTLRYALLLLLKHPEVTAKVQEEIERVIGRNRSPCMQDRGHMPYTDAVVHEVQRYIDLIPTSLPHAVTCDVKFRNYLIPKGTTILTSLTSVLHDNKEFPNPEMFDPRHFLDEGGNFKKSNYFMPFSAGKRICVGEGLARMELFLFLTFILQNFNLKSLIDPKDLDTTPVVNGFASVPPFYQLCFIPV
CYP2C9 inh: human CYP2C9 inhibition. P11712. CYP2C9 Supersomes, luciferin-H conversion, luminescence. inhibition, % at 5 µM. actives 20% (n = 96,000);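 active means blocking of liver enzyme CYP2C9 beyond about 50% at 5 µM, limit read from the data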
CYP2C19 act: activators of human cytochrome P450 2C19. P33261. recombinant CYP2C19, luciferin-H EGE luminescence; stronger effect = higher value; 0 = fully inhibited enzyme, 1 = untreated enzyme. activation factor at 5 µM. 96,000 tested, under 10 active. AID 1025;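 active means activation factor of at least 2 at 5 µM in the primary screen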;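 further: 0 = wells with 2.5 mM tranylcypromine and 1 = vehicle-only wells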
PostGolgi ctrl: yeast control strain growth, post-Golgi counter-screen; efflux-deficient yeast background strain, growth absorbance A615, 16 h; inhibition, % at 10 µM; actives 5% (n = 98,000); AID 738
* hit, by the source's call; nt = not tested or not shown. An excerpt weighted towards active compounds, which were near 32% of everything screened. Unless noted, no stated cut-off is given here; in the data, active means inhibition above about 30%; inactive means the rest.

SMILES	PostGolgi yeast	CYP2C9 act	CYP2C19 inh	CYP2C9 inh	CYP2C19 act	PostGolgi ctrl
COc1ccc(-c2nc(C#N)c(NCc3ccc(F)cc3)o2)cc1OC	3	0.6	32	40	0.7	14
O=C(Cn1nnc(-c2cccc(C(F)(F)F)c2)n1)NC1CCCC1	8	2.5*	2	-149	1	5
CC(=O)n1cc(-c2ccncc2)c2ccccc21	-8	0.2	80*	79*	0.2	-2
CCOC(=O)c1ccc(CNC(=O)Cn2nnc(-c3ccc(C)cc3)n2)o1	-4	0.4	18	60*	0.8	12
CCOc1ccc(S(=O)(=O)Nc2nc3ccccc3nc2N2CCN(C)CC2)cc1	1	0.4	18	56*	0.8	3
CCOc1ccc2cc(C#N)c(SCC(=O)NC(C)CC)nc2c1 (configuration not stated)	-7	0.5	-5	54*	1	7
O=C(CCS(=O)(=O)c1ccc(Br)cc1)N1CCN(c2ccccc2)CC1	4	0.6	16	39	0.8	-3
Cc1ccc2c(c1)N(Cc1ccc3c(c1)OCO3)C(=O)C(C)O2 (configuration not stated)	1	0.7	61*	33	0.4	11
CCN1CCN(C(=O)c2cc3cc4cc(OC)ccc4nc3s2)CC1	-7	0.7	16	31	0.8	1
CCOC(=O)c1sc(C(=O)OCC)c(OCCO)c1OCCO	-2	0.8	-2	16	1	-1
Cc1ccc(S(=O)(=O)NC(=O)COc2ccccc2C(N)=O)cc1	-2	0.5	14	49	0.9	25
C=CCOc1c(Cl)cc(CNc2ccc(C)c(Cl)c2)cc1OC	16	0.4	38	57*	0.6	30
O=C(c1ccc(S(=O)(=O)Nc2ccc(F)cc2)cc1)N1CCN(C(=O)c2ccco2)CC1	24	0.3	44	75*	0.6	4
O=C(Cc1ccccc1)n1nc(-c2ccco2)nc1SCc1ccccc1	-7	0.7	68*	30	0.3	8
COc1ccccc1N(CC(=O)Nc1ccc2c(c1)OCO2)S(=O)(=O)c1ccccc1	-3	0	80*	100*	0.2	6
CCCN1CCC(NC(=O)Nc2ccc(OC)c(OC)c2)CC1	-1	1	4	1	1	-2
CCCCN(CCCNc1ncnc2nc[nH]c12)c1ccccc1	-5	0.4	19	56*	0.8	23
O=[N+]([O-])c1ccc(N2CCN(CCO)CC2)cc1Sc1nc2ccccc2[nH]1	1	0.4	37	56*	0.6	5
Cc1ccccc1N(CC(=O)NC1CCCC1)C(=O)c1oc(C(C)(C)C)cc1C	-4	1	15	4	0.9	9
CCOc1cc(CNCc2ccncc2)cc(Br)c1OCc1ccccc1F	1	0.1	85*	91*	0.1	1
CC1CCCN(C(=O)C(C)Sc2nc(-c3ccccc3)cc(C(F)(F)F)n2)C1 (configuration not stated)	-6	0.4	71*	60*	0.3	26
O=C(CSc1ncc(-c2ccccc2)n1-c1ccccc1)NCc1ccco1	0	0.3	50*	74*	0.5	8
O=P(O)(O)c1ccccc1OCc1ccccc1	-6	1	2	2	1	0
Cc1ccccc1CSCCNC(=O)CCSc1ccccc1	1	0.2	37	76*	0.6	16
CCOC(=O)N1CCN(c2nc(C)cc(C(F)(F)F)n2)CC1	1	0.6	66*	41	0.3	4
SMILES	PostGolgi yeast	CYP2C9 act	CYP2C19 inh	CYP2C9 inh	CYP2C19 act	PostGolgi ctrl
CC(=O)c1c(C)[nH]c(C(=O)OCC(=O)NCCc2ccc(Cl)cc2)c1C	-6	0.1	87*	87*	0.1	9
Oc1ccc(Cl)cc1CNc1ccc(Br)cn1	0	0.8	23	24	0.8	48*
COc1ccc(CNC(=O)COC(=O)c2cc(-c3ccc(Cl)s3)nc3ccccc23)cc1	14	0.8	-3	16	1	-2
CCOc1ccc(S(=O)(=O)NCc2csc(C)n2)cc1	-4	1	43	-5	0.6	11
CCc1c(C)sc(NC(=O)c2cc(-c3ccco3)on2)c1C#N	-9	1.1	-6	-9	1.1	-4
O=C(COc1ccccc1)N/N=C/c1cc2c(cc1[N+](=O)[O-])OCO2	13	0.6	23	38	0.8	12
Cc1c(NC(=O)OCCSc2nc(N(C)C)nc(N(C)C)n2)sc(=S)n1C	-1	0.9	14	5	0.9	8
CCC(C)NC(=O)Nc1ccc2c(c1)N(C)C(=O)c1ccccc1S2 (configuration not stated)	20	0	70*	97*	0.3	1
O=C(C(Cc1ccccc1)n1cccc1)N1CCN(Cc2ccccc2)CC1 (configuration not stated)	7	0.4	23	62*	0.8	25
O=C(CC(O)(c1ccccc1)C(F)(F)F)c1cccs1 (configuration not stated)	-2	0.8	44	22	0.6	22
COc1ccc(C(=O)Nc2ccc(S(=O)(=O)NC(C)=O)cc2)cc1	-8	1.1	-14	-6	1.1	36*
O=C(COC(=O)Cc1cn2ccsc2n1)NCc1ccc2c(c1)OCO2	-6	0.8	5	25	0.9	4
COc1ccc2nc(NCc3ccccc3)[nH]c2c1	2	0.8	78*	22	0.2	-6
O=C(CSc1nc(-c2ccccc2)cc(C(F)(F)F)n1)N1CCOCC1	24	0.9	3	8	1	2
O=C(NC1CCCCCC1)C1CCCN(S(=O)(=O)c2cnc[nH]2)C1 (configuration not stated)	26	0.5	83*	45	0.2	8
Fc1ccc(CSc2ncnc3sc4c(c23)CCCC4)cc1	5	0.7	28	26	0.7	11
CN1CCN(c2ccc(NC(=O)c3cccc(OCc4ccccc4)c3)cc2)CC1	0	0.8	21	17	0.8	39*
COC(=O)c1sc(=S)n(-c2cccc(Cl)c2)c1N	2	0.9	14	9	0.9	11
CC(C)(C)n1nc2c(c1NC(=O)Cc1ccc(F)cc1)CSC2	2	0.3	64*	68*	0.4	2
CCOC(=O)Nc1ccc2c(c1)Nc1ccccc1S2	3	0.9	0	15	1	15
CCCCCOC(=O)Cn1c(N2CCCCCC2)nc2c1c(=O)[nH]c(=O)n2C	-6	0.9	20	9	0.8	7
CSCCC(NC(=O)c1ccoc1C)C(=O)O (configuration not stated)	13	0.8	-3	16	1	8
CCOC(=O)C1=C(N)n2c(s/c(=C/c3ccco3)c2=O)=C(C(=O)OC)C1c1ccco1 (configuration not stated)	-1	0.2	24	78*	0.8	6
Cc1cc(NS(=O)(=O)c2ccc(NC(=O)COc3ccc(Cl)cc3)cc2)no1	-17	0.9	-10	11	1.1	10

Bioassay records deposited in PubChem by several laboratories.
